From the OligoGym collection

molecular target: ST8SIA1; experiment: pooled miR-30 sensor sort-seq; sequence = guide strand; settings: shRNA
Further: reference of the scale not given here.

Sequence | sensor-assay potency score (higher = more potent)
TTTGATTGGCACCAACATCTGA | -0.123
TTGATTGGCACCAACATCTGAC | -0.0698
TAAGTTGAATTGTCAATGGTGA | -0.263
TAGCTGTCACTAACTGACTTTT | -1.28
TTGACAATCAGCAACACTTTTA | -1.09
TTAGCTGTCACTAACTGACTTT | 0.0924
TTGTCCACAAATGTCTTTCTGG | -0.546
TGACAGTGTATAATAAACCCTC | -0.586
TTTGTTTCCTGAACGCTCTGGC | 0.807
TAAGACGTTGTCATAGTAGTGG | 0.604
TTTGCTTCATCTATTTGACGGC | 0.566

molecular target: ST8SIA4; experiment: as above; settings: shRNA

Sequence | sensor-assay potency score (higher = more potent)
TTTGATAGGAACTTTGTTGGTC | 0.701
TTCTATTTGAATAACAAGGGGA | -0.346
TTAACTACAGAAAATATCGGTC | 0.169
TCTTTTGATAGGAACTTTGTTG | -0.556
ATTGTGACTGTCAATCTCCTTT | -0.228
TTGACCACTGACACATCTCGTT | 0.237
TACATGAGAAGACCTGTGCTGG | -0.695
TTGAAATTAATCATCTCTGTTT | 0.14
TTTCCAACCTTCTACATTGTGC | -0.709
TTTAACTACAGAAAATATCGGT | 0.525
TTATGTAGCACATTTAATGTTT | -0.574

molecular target: STAC; experiment: as above; settings: shRNA

Sequence | sensor-assay potency score (higher = more potent)
TTCTTCTTCAGAACTCACGCAG | 0.0195
TTGCAGTTTCATGTCTTCGCTG | 0.116
TTTATAGTCCTACTGCTGCTGC | -0.661
TTGTACAAGGCAACATAGGTGT | -0.164
TTGTCAGCACTTTTGCTCCGTA | -0.694
TCTTGAAAGAAAGTGATCGTTT | -0.172
TTCCAAATCTTCATTCTCCTGT | 0.665
TTTGTTGTAGTCTCTGAACAAA | -1.36
TACATTTCTTCTAAGATGCTGT | 0.11
TATGTAAACACGCTGTTGCTGC | -0.123
TTTCATGTCTTCGCTGTTGGTT | 0.0863
TTGTAGTCTCTGAACAAAGTTG | -1.06

molecular target: STAP2; experiment: as above; settings: shRNA

Sequence | sensor-assay potency score (higher = more potent)
TAGAGGAAGCCACATCTTGGTT | -1.31
TTCTCATAGTCAACAGCTGGGC | -0.883
TAGCCTAGCACCTTCTCGTAGT | -0.174
TCTCATAGTAGTGTGAAGGCAG | 0.0304
